A selection: hits, their analogues and other compounds. The true share with any hit is near 3.4%.
TEAD-YAP inh = TEAD-YAP interaction inhibition; HEK-TIYL cells, TEAD-Gal4/YAP UAS-luciferase luminescence; inhibition, % at 9.12 µM; 640,000 tested, 1.4% active; AID 1259422; in the data active means inhibition above about 32%;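 further: 0% = median of test compound wells and 100% = reference inhibitor wells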
GPR151 ag = human GPR151 activation | Q8TDV0 | PathHunter beta-arrestin GPR151 cells, luminescence | activation, % at 11.2 µM | 650,000 tested, 1% active | AID 1508602; in the data active means activation above about 4.9%;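 further: 0% = median of compound wells and 100% = cells with positive control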
FBW7 activator = activators of human E3 ligase FBW7; Q969H0; normalized activity (activation), % at 26.1 µM; 650,000 tested, 0.13% active; AlphaScreen FBW7–phospho-cyclin E peptide binding, activator screen; in the data active means normalized activity above about 1.9%;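 further: purified mutant Fbw7 with reduced substrate affinity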
MITF primary = human MITF inhibition, primary screen; O75030; AlphaScreen MITF homodimerization, bead proximity signal; inhibition, % at 2.6 µM; 650,000 tested, 0.91% active; AID 1259374; in the data active means inhibition above about 50%;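 further: 0% = vehicle wells with protein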
Target sequence (O75030 whole entry, looked up): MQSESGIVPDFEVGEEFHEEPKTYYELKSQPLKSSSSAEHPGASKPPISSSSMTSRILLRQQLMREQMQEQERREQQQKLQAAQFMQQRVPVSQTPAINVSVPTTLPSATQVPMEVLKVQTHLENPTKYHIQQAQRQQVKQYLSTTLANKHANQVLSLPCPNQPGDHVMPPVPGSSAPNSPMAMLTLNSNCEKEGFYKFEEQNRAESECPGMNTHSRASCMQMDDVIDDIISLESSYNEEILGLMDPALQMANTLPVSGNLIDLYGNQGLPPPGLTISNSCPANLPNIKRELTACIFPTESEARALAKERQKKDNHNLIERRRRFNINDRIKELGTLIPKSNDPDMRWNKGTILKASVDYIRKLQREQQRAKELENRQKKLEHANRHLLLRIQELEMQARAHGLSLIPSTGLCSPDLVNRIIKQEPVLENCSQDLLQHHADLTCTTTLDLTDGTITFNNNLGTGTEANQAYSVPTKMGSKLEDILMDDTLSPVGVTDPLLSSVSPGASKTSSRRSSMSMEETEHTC
* marks the source's active call; other numbers are inactive results.

SMILES	TEAD-YAP inh	GPR151 ag	FBW7 activator	MITF primary
COc1ccc(OCc2n(CC(=O)OC3CC(C)CCC3C(C)C)c3ccccc3[n+]2C)cc1 (configuration not stated)	41.1*	0.7	-0.1	7.8
Cc1cc(=S)cc(C)n1CCCn1ccnc1	-1.7	-0.1	0.5	-5.3
COC(=O)Cc1ccc(NC(=S)NCc2cccnc2)cc1	4.0	4.3	0.0	-27.7
CCOc1c(Cl)cc(C(=O)NC(C)(C)C)cc1Cl	4.8	1.5	0.1	-5.4
CCCCNC(=O)CSCc1nc(-c2ccc(C)cc2)oc1C	4.3	2.1	0.6	18.4
Cc1ccc(CNC(=O)C23CCC(C)(C(=O)C2)C3(C)C)cc1 (configuration not stated)	-1.7	1.4	0.1	6.3
CCOc1ccccc1OCC(=O)N/N=C1\CCCC(=O)C1	47.8*	1.1	0.0	-5.0
CCC(CC)C(=O)N1c2ccccc2C(=C2SC(C(=O)OC)=C(C(=O)OC)S2)C(=S)C1(C)C	3.6	1.1	0.4	54.5*
COc1cc(C2Nc3ccc4ncccc4c3C3=C2C(=O)CCC3)ccc1OC(C)=O (configuration not stated)	52.0*	0.4	-0.1	-3.5
Cc1ccc(S(=O)(=O)N(CC(O)CN2C(=O)NC(C)(C)C2=O)c2ccccc2[N+](=O)[O-])cc1 (configuration not stated)	3.2	0.1	-0.5	10.3
CC(=O)Nc1cc(F)cc(-c2ccnc(Nc3ccc(-n4nc(C)nc4C)cc3)n2)c1	45.1*	0.1	-0.1	9.4
O=[N+]([O-])c1ccc(CN2CCC(N3CCCCCC3)CC2)cc1	0.6	1.2	0.0	14.4
COc1ccc2nc(C)cc(Nc3ccc(N4CCN(C)CC4)cc3)c2c1	77.4*	-1.4	0.0	4.4
Oc1ccc(/C=N/Nc2ncc(-c3ccccc3)cn2)c(O)c1	61.6*	-1.3	-0.6	31.1
O=c1oc2cc(O)ccc2cc1-c1nnc(Nc2ccc(F)cc2)s1	-9.9	1.0	0.0	-2.8
COc1cc(C(=O)N/N=C(\C)c2ccco2)cc(OC)c1OC	52.5*	-0.4	0.8	12.9
COCCN(CC(=O)NCCc1ccccc1)C(=O)CCC(=O)Nc1cc(C)ccn1	32.9*	3.6	-0.2	0.8
CN1CCC(N(C)Cc2cccc(Br)c2)CC1	-3.2	0.4	-0.2	34.5
CCCCN(C(=O)c1cc(OC)c(OC)c(OC)c1)C1CC2CCC(C1)N2C (configuration not stated)	-1.3	1.9	-0.1	-4.2
CC[n+]1c(/C=C2\Sc3cc(C)ccc3N2CCO)ccc2ccccc21	63.8*	1.2	-0.2	24.8
COc1ccc(Nc2nc(C)cc(NCC3CCCO3)n2)cc1 (configuration not stated)	-0.5	1.5	-0.1	3.9
CCOC(=O)c1ccc(COC(=O)c2ccccc2NC)cc1	-9.0	-1.0	2.2*	-9.1
CCC(=O)Oc1ccc(-c2nc(-c3ccc(OC)cc3)no2)cc1	43.6*	-6.6	-0.1	0.9
CC(C)n1cc(-c2nc3ccccc3o2)cn1	-28.6	-8.1	0.5	19.3
c1c2c(cc3sc(N4CCCC4)nc13)OCCO2	71.5*	-8.0	-0.1	-0.7
SMILES	TEAD-YAP inh	GPR151 ag	FBW7 activator	MITF primary
COc1ccc2cc3c(N)nn(C(=O)c4ccccc4Cl)c3nc2c1	44.8*	-2.2	0.1	8.9
CCN(CC)CC(O)CN1CCN(c2ccc(OC)cc2)CC1 (configuration not stated)	1.6	-0.5	-0.1	55.5*
CSc1ccccc1N1C(=O)c2ccc(Oc3ccc(NC(=O)CSc4ccc(Br)cc4)cc3)cc2C1=O	1.6	0.7	-0.1	1.6
Cc1nc2c(-c3ccc(Cl)cc3)cnn2c(N)c1-c1ccccc1	89.0*	-2.1	0.5	13.5
CC(C)c1ccc(Nc2nccn3c(-c4ccoc4)cnc23)cc1	-10.4	-1.0	2.3*	7.3
c1ccc(-n2ncc3c(NC4CCCCCCCCCCC4)ncnc32)cc1	-5.1	0.7	0.0	30.5
CCOc1ccc(NC(=O)CSc2nc3ccccc3c(=O)n2NC(=O)c2ccc(OC)cc2)cc1	54.0*	1.6	0.0	6.6
COCCOC(=O)C1=C(C)NC2=C(C(=O)CC(c3ccc(Cl)cc3)C2)C1c1cccc(OC)c1OC (configuration not stated)	18.6	-0.2	0.0	-6.8
C=CCNC(=S)N/N=C/c1ccc(C(F)(F)F)cc1	43.5*	0.9	-0.1	-4.3
CC(C)(C)c1csc(NC(=O)c2ccc(S(=O)(=O)N3CCOCC3)cc2)n1	36.1*	2.3	0.1	16.8
O=C(NCCc1ccccc1)c1ccc(OC2CCN(C(=O)c3cnsn3)CC2)cc1	-0.4	0.1	0.1	9.3
O=C(Nc1ccc2c(c1)OCCO2)C(=O)Nc1ccc(Cl)cc1Cl	-13.6	-0.7	-0.1	10.1
CCCC(c1nnnn1CC1CCCO1)N1CCN(c2ccc(OC)cc2)CC1 (configuration not stated)	-9.3	-1.1	0.1	7.4
c1cnn(CCCNc2nncc(-c3ccc4c(c3)OCO4)n2)c1	85.2*	-0.5	0.5	-14.3
N#Cc1ccc(S(=O)(=O)N2CCC(n3c(=O)[nH]c4ccccc43)CC2)cc1	-2.5	3.9	-0.2	0.1
Fc1ccc(Nc2ncnc3ccccc23)c(Cl)c1	-9.3	2.0	-0.2	3.2
O=[N+]([O-])c1cccc(/C=N/Nc2ccccn2)c1O	77.7*	4.2	-0.3	94.0*
CC(Oc1ccccc1)c1nc2ccccc2[nH]1 (configuration not stated)	-13.3	0.3	0.0	-8.8
CCN1/C(=C/c2cc(C)[n+](CCO)c(C)c2)Sc2ccccc21	33.2*	1.3	-0.2	1.2
Cc1ccc2oc(-c3ccc(NC(=O)C(F)(F)F)cc3)nc2c1	71.3*	-4.6	0.1	2.3
COc1ccccc1C(=O)NC(=S)Nc1ccccc1	36.1*	-1.3	-0.1	3.7
Cc1ccc(-n2nc3c(c2NC(=O)c2cc([N+](=O)[O-])ccc2Cl)CS(=O)(=O)C3)cc1	16.3	2.0	-0.3	5.0
Nc1nc(NCc2ccccc2)cc(-c2ccc3[nH]ccc3c2)n1	34.2*	-0.6	-0.1	0.2
CC(=O)Nc1ccc(C(=O)NCC(=O)OCc2ccc(C(=O)c3ccccc3)cc2)cc1	43.6*	1.4	-0.2	3.1
CC(=O)Nc1ccc(Cc2nc3ccccc3[nH]2)cc1	-4.1	0.2	0.0	16.1
SMILES	TEAD-YAP inh	GPR151 ag	FBW7 activator	MITF primary
CCOC(=O)c1c(C)[nH]c(C)c1C(=O)CCl	71.1*	-0.8	0.1	6.5
CCOC(=O)c1c(C)c(C(=O)NCC(C)C)c(C)n1Cc1ccccc1	-5.2	-1.3	0.0	-4.4
CN(C)S(=O)(=O)N1CCCC(CCC(=O)NCc2ccccc2F)C1 (configuration not stated)	-3.2	-0.1	0.0	8.9
COc1ccc(N2CC(c3nc(-c4cc(OC)c(OC)c(OC)c4)no3)CC2=O)cc1Cl (configuration not stated)	-3.7	-1.5	0.5	-2.9
Cc1[nH]c2ccccc2c1C(=O)CN(C)C	-10.4	-0.8	-0.2	-9.2
COc1cccc2cc(C(=O)Nc3ccc(CC(=O)O)cc3)c(=O)oc12	71.9*	-4.2	-0.1	-11.3
Cc1ccc(C(=O)N/C(=C\c2ccccc2)C(=O)OC(C)C)cc1	-5.7	-1.6	0.9	10.1
CNC(=O)c1ccccc1Nc1cc(Nc2ccc(OC3CCN(C)CC3)cc2OC)ncc1C(F)(F)F	73.8*	0.3	0.0	14.2
